Inconclusive results are not listed. Calls of active or inactive are those of the source. Calls come from the whole dose curve; as a rule, active = well fitted inhibition curve with a large enough effect; inconclusive = small, poorly fitted or top-dose-only effect; inactive = flat fitted curve, though single readings scatter. Numbered stars: 1 amine (or outer) side, 2 acyl side, 3 side chain; on linkers, the order of the positions; unused ones are H or OH. Bridge positions count the residues as written; N and C are the ends. Square brackets hold non-standard residues; d marks the D form. Peptide text beside a SMILES is read from it. I, II: the chains in the order shown. Actinocin(9to1) = Cc1c2oc3c(C)ccc(C(=O)[*:1])c3nc-2c(C(=O)[*:2])c(N)c1=O; NMeV = CN[C@H](C(=O)O)C(C)C; Sar = CNCC(=O)O
Tests used:
Experiment in all cases: qHTS profiling for inhibitors of Plasmodium falciparum proliferation (AID 504749); note: nearly all actives have a fitted effect of over 60% in size
Details in all cases: P. falciparum in erythrocytes, SYBR Green DNA, 72 h; series mostly up to 28.7 µM
CP201 = tested on: CP201
Outline: (§1)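 Fluorescence of SYBR Green-bound parasite DNA, read at 485/535 nm, served as the growth measure. Infected erythrocytes were cultured with compound 72 h; artemisinin (0.29 uM) and DMSO wells defined the normalization range.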

CP203 = tested on: CP203
Outline: as §1

CP211 = tested on: CP211
Outline: as §1

CP215 = tested on: CP215
Outline: as §1

CP217 = tested on: CP217
Outline: as §1

CP237 = tested on: CP237
Outline: as §1

CP238 = tested on: CP238
Outline: as §1

CP247 = tested on: CP247
Outline: as §1

CP250 = tested on: CP250
Outline: as §1

CP252 = tested on: CP252
Outline: as §1

Measured: Potency
Potency is the fitted concentration of half-maximal effect.

CCCCCC=CCC=CCCCCCCCC(=O)OCC
inactive: all assays above

O=C(O)CNC(=O)c1ccccc1
inactive: all assays above

COc1cc(NS(C)(=O)=O)ccc1Nc1c2ccccc2nc2ccccc12
active: CP201 5.36 µM | CP203 4.26 µM | CP211 4.78 µM | CP215 3.38 µM | CP217 3.16 µM | CP237 1.58 µM | CP238 4.47 µM | CP247 1.26 µM | CP250 1.58 µM | CP252 0.891 µM

COc1c2occc2c(OC)c2c(=O)cc(C)oc12
inactive: all assays above

COC1=CC(=O)C[C@@H](C)[C@]12Oc1c(Cl)c(OC)cc(OC)c1C2=O
inactive: all assays above

CN=C(NC#N)Nc1ccc(C2=NNC(=O)CC2C)cc1 (stereo not given)
inactive: CP201 | CP203 | CP211 | CP215

COC(=O)[C@H]1[C@H]2C[C@H]3c4[nH]c5ccccc5c4CCN3C[C@H]2CC[C@@H]1O
inactive: CP201 | CP203 | CP211 | CP215

CCC(=O)c1c(O)cc(O)cc1O
inactive: all assays above

CCCOC(C(=O)OC1CCN(C)CC1)(c1ccccc1)c1ccccc1
inactive: CP201

C[C@]12CC[C@@H]3c4ccc(O)cc4CC[C@H]3[C@@H]1CC[C@@H]2O
inactive: all assays above

CC(C)(C)CC(C)(C)c1ccc(OCCOCC[N+](C)(C)Cc2ccccc2)cc1
active: CP201 4.78 µM | CP203 4.78 µM | CP211 4.26 µM | CP215 5.36 µM | CP217 4.47 µM | CP237 2.51 µM | CP238 4.47 µM | CP247 3.98 µM | CP250 4.47 µM | CP252 5.01 µM

CCCCOc1cc(C(=O)NCCN(CC)CC)c2ccccc2n1
inactive: all assays above

CCCn1c(=O)[nH]c(=O)c2[nH]cnc21
inactive: all assays above

O=C1c2ccccc2C(=O)C1c1ccccc1
inactive: all assays above

COc1ccc(C2C(=O)c3ccccc3C2=O)cc1
inactive: all assays above

c1ccc(OCc2ccc(CCCN3CCOCC3)cc2)cc1
inactive: all assays above

COc1cc(C(=S)N2CCOCC2)cc(OC)c1OC
inactive: all assays above

NCCCC[C@H](N[C@@H](CCc1ccccc1)C(=O)O)C(=O)N1CCC[C@H]1C(=O)O
inactive: all assays above

CC[N+](CC)(CCNC(=O)C(=O)NCC[N+](CC)(CC)Cc1ccccc1Cl)Cc1ccccc1Cl
active: CP201 4.78 µM | CP203 1.35 µM | CP211 1.07 µM | CP215 3.79 µM | CP217 7.94 µM | CP237 3.16 µM | CP238 2.51 µM | CP247 3.55 µM | CP250 2.51 µM | CP252 4.47 µM

CC(O)(P(=O)(O)O)P(=O)(O)O
inactive: all assays above

Cc1c(C(C)C)c(=O)n(-c2ccccc2)n1C
inactive: all assays above

CCCCCCc1ccc(O)cc1O
inactive: all assays above

CN1C(CCl)Nc2cc(Cl)c(S(N)(=O)=O)cc2S1(=O)=O (stereo not given)
inactive: all assays above

Cc1ccc(C(=O)C(C)CN2CCCCC2)cc1 (stereo not given)
inactive: all assays above

CCN(CC)CCNC(=O)COc1ccc(Cl)cc1
inactive: CP201 | CP203 | CP211 | CP215

CCCCCCCCCCCCCCCCOP(=O)([O-])OCC[N+](C)(C)C
inactive: all assays above

CC1(C)CCC(NC(=O)[C@@H](N)CCC(=O)O)CC1
inactive: all assays above

CCCCC1=NC2(CCCC2)C(=O)N1Cc1ccc(-c2ccccc2-c2nn[nH]n2)cc1
inactive: all assays above

CCn1cc(C(=O)O)c(=O)c2cnc(N3CCCC3)nc21
inactive: all assays above

O=S1(=O)c2cccc3cccc(c23)N1CCCN1CCN(c2ccc(F)cc2)CC1
inactive: all assays above

CC(=O)Oc1ccc(C(=C2CCCCC2)c2ccc(OC(C)=O)cc2)cc1
inactive: all assays above

CC(C)(CO)[C@@H](O)C(=O)NCCCO
inactive: all assays above

Oc1ccc(O)cc1
inactive: CP201
active: CP203 15.1 µM

COC(=O)[C@@H]1CC2=CC(=O)CC[C@]2(C)[C@@]23O[C@@H]2C[C@@]2(C)[C@@H](CC[C@@]24CCC(=O)O4)[C@H]13
inactive: all assays above

Cc1cc(=O)n(-c2ccccc2)n1C
inactive: all assays above

N[C@H](Cc1c[nH]c2ccccc12)C(=O)O
inactive: all assays above

O=C(O)c1cc2cc(Cc3cccnc3)ccc2o1
inactive: all assays above

COc1ccc(/C=C/C(=O)c2ccc(OC)cc2OC)cc1
active: CP201 8.49 µM | CP203 13.5 µM | CP211 6.75 µM | CP215 6.75 µM | CP217 5.01 µM | CP237 11.2 µM | CP238 11.2 µM | CP247 4.47 µM | CP250 5.62 µM | CP252 5.01 µM

CCCCCCCCCCCCCCCC[N+](C)(C)CC
active: CP201 6.75 µM | CP203 10.7 µM | CP211 4.78 µM | CP215 9.53 µM | CP217 5.62 µM | CP237 4.47 µM | CP238 5.01 µM | CP247 4.47 µM | CP250 5.01 µM | CP252 5.01 µM

CN1CCC[C@@H]1c1cccnc1
inactive: all assays above

CCC(C(=O)OCCN(CC)CC)c1ccccc1 (stereo not given)
inactive: all assays above

Cc1c2oc3c(C)ccc(C(=O)N[C@@H]4C(=O)N[C@H](C(C)C)C(=O)N5CCC[C@H]5C(=O)N(C)CC(=O)N(C)[C@@H](C(C)C)C(=O)O[C@@H]4C)c3nc-2c(C(=O)N[C@@H]2C(=O)N[C@H](C(C)C)C(=O)N3CCC[C@H]3C(=O)N(C)CC(=O)N(C)[C@@H](C(C)C)C(=O)O[C@@H]2C)c(N)c1=O (I: T[dV]P[Sar][NMeV] / II: T[dV]P[Sar][NMeV]; ester I:1-I:C, II:1-II:C; linker I:N-II:N via Actinocin(9to1))
active: CP201 0.0076 µM | CP203 0.006 µM | CP211 0.006 µM | CP215 0.0054 µM | CP217 0.0071 µM | CP237 7.08e-05 µM | CP238 0.0018 µM | CP247 0.0071 µM | CP250 0.0035 µM | CP252 0.0056 µM

CCOC(=O)OC(C)OC1=C(C(=O)Nc2ccccn2)N(C)S(=O)(=O)c2ccccc21 (stereo not given)
inactive: all assays above

CCN(CC)C(=O)N1CCN(C)CC1
inactive: all assays above

Cc1c(C(N)=O)cc([N+](=O)[O-])cc1[N+](=O)[O-]
inactive: all assays above
